Activity calls are given as the source filed them. How the source made its calls: active means hit-call score of the fitted dose curve at least 0.9, where 1 is the maximum; inactive means score below 0.9.

This note sets out measurements from PubChem BioAssay (EPA / NIEHS).

Conditions in all cases: mRNA level, 48 h; actives raise or lower the signal
Read-out in test [1]: Insulin Like Growth Factor 1 (IGF1), IGF1 (gene 3479)
The experiment in a line: LTEA_HepaRG_IGF1: Life Technologies and Expression Analysis (LTEA) Assay for Insulin Like Growth Factor 1 (IGF1) using HepaRG (AID 2283506). Summed up:
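Endpoint: IGF1 mRNA change by qRT-PCR, housekeeping-normalized, fitted bidirectionally relative to 0.5% DMSO vehicle. Human HepaRG cells were treated 48 h in serum-free induction medium, eight half-log concentrations topping at 100 uM.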

Read-out in test [2]: Intercellular Adhesion Molecule 1 (ICAM1), ICAM1 (gene 3383)
The experiment in a line: LTEA_HepaRG_ICAM1: Life Technologies and Expression Analysis (LTEA) Assay for Intercellular Adhesion Molecule 1 (ICAM1) using HepaRG (AID 2283507). Summed up:
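Readout is qRT-PCR mRNA level, normalized to three housekeeping genes and fitted bidirectionally against 0.5% DMSO vehicle. Human HepaRG cultures received compound for 48 h, top concentration 100 uM with half-log dilutions.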

Read-out in test [3]: Insulin-like growth factor-binding protein 1 (IGFBP1), IGFBP1 (gene 3484)
The experiment in a line: LTEA_HepaRG_IGFBP1: Life Technologies and Expression Analysis (LTEA) Assay for Insulin-like growth factor-binding protein 1 (IGFBP1) using HepaRG (AID 2283508). Summed up: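 Thawed HepaRG cells are plated for 48 h, switched to serum-free induction medium, then dosed in duplicate for another 48 h (100 uM top, half-log steps). Lysates in RLT go to qRT-PCR, and gain or loss of signal is fitted relative to vehicle.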

Read-out in test [4]: Interleukin 6 (IL6), IL6 (gene 3569)
The experiment in a line: LTEA_HepaRG_IL6: Life Technologies and Expression Analysis (LTEA) Assay for Interleukin 6 (IL6) using HepaRG (AID 2283509). Summed up:
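Changes in IL6 mRNA, up or down relative to 0.5% DMSO controls, were derived from concentration-response curves in human HepaRG cells treated for 48 h at up to 100 uM, with ACTB, GAPDH and POLR2A as normalizers.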

Read-out in test [5]: Interleukin 6 Receptor (IL6R), IL6R (gene 3570)
In words: LTEA_HepaRG_IL6R: Life Technologies and Expression Analysis (LTEA) Assay for Interleukin 6 Receptor (IL6R) using HepaRG (AID 2283510). Summed up:
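In this HepaRG screen, test chemicals act on cells for 48 h at up to 100 uM (eight half-log points, duplicate wells). IL6R expression is quantified by qRT-PCR after normalization to ACTB, GAPDH and POLR2A, with DMSO as baseline.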

Read-out in test [6]: Potassium channel subfamily K member 1 (KCNK1), KCNK1 (gene 3775)
In words: LTEA_HepaRG_KCNK1: Life Technologies and Expression Analysis (LTEA) Assay for Potassium channel subfamily K member 1 (KCNK1) using HepaRG (AID 2283511). Summed up: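 Human HepaRG cultures receive test chemicals for 48 h in 0.5% DMSO, top concentration 100 uM with half-log dilutions. Induction or suppression of KCNK1 mRNA relative to DMSO is derived by bidirectional fitting of qRT-PCR data.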

Read-out in test [7]: Keratin 19 (KRT19), KRT19 (gene 3880)
The experiment in a line: LTEA_HepaRG_KRT19: Life Technologies and Expression Analysis (LTEA) Assay for Keratin 19 (KRT19) using HepaRG (AID 2283512). Summed up: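 KRT19 transcript levels, measured by Fluidigm qRT-PCR against three housekeeping genes, are fitted for gain or loss of signal relative to DMSO. Human HepaRG cells receive test chemicals (top 100 uM, half-log steps, 0.5% DMSO) for 48 hours.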

Read-out in test [8]: JUN Transcription Factor, JUN (gene 3725)
The experiment in a line: LTEA_HepaRG_JUN: Life Technologies and Expression Analysis (LTEA) Assay for JUN Transcription Factor using HepaRG (AID 2283513). Summed up: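 Gene-expression endpoint: JUN mRNA (qRT-PCR, normalized to three reference genes) in HepaRG cultures treated 48 h with chemicals, duplicate wells, 100 uM maximum with half-log dilutions; bidirectional fitting relative to 0.5% DMSO.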

Read-out in test [9]: Lipase C (LIPC), LIPC (gene 3990)
In words: LTEA_HepaRG_LIPC: Life Technologies and Expression Analysis (LTEA) Assay for Lipase C (LIPC) using HepaRG (AID 2283514). Summed up:
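In this multiplexed gene-expression screen, human HepaRG cultures received test chemicals for 48 h across eight concentrations with 100 uM highest, in duplicate. Values reflect LIPC mRNA induction or suppression versus DMSO vehicle, from normalized qRT-PCR.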

Read-out in test [10]: Lipoprotein lipase (LPL), LPL (gene 4023)
In words: LTEA_HepaRG_LPL: Life Technologies and Expression Analysis (LTEA) Assay for Lipoprotein lipase (LPL) using HepaRG (AID 2283515). The gist of the method: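 Concentration-response testing used half-log steps from 100 uM in 0.5% DMSO on human HepaRG cells, 48 h, duplicate wells. Phenobarbital 1 mM served as induction control; LPL mRNA was normalized to ACTB, GAPDH, POLR2A.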

Read-out in test [11]: MicroRNA 122 (MIR122), gene 406906
The experiment in a line: LTEA_HepaRG_MIR122: Life Technologies and Expression Analysis (LTEA) Assay for MicroRNA 122 (MIR122) using HepaRG (AID 2283516). Further: the transcript read is the microRNA miR-122. Summed up:
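Changes in transcript abundance, up or down relative to 0.5% DMSO vehicle, were scored after 48 h chemical treatment of HepaRG cells (maximum 100 uM). Quantification used TaqMan qRT-PCR normalized to housekeeping genes.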

Read-out in test [12]: matrix metalloproteinase-10 (MMP10), MMP10 (gene 4319)
The experiment in a line: LTEA_HepaRG_MMP10: Life Technologies and Expression Analysis (LTEA) Assay for matrix metalloproteinase-10 (MMP10) using HepaRG (AID 2283517). The gist of the method: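 In differentiated HepaRG cultures kept in 0.5% DMSO, test chemicals act for 48 h over an eight-point range with a top dose of 100 uM. Expression is then quantified by TaqMan RT-PCR against ACTB, GAPDH and POLR2A.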

Read-out in another test: MYC, MYC (gene 4609)
In words: LTEA_HepaRG_MYC: Life Technologies and Expression Analysis (LTEA) Assay for MYC using HepaRG (AID 2283518). The gist of the method: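 HepaRG, ~100,000 cells/well, collagen I; 48 h plating; serum-free induction medium; 48 h dosing, duplicate, 100 uM top, half-log, 0.5% DMSO; total RNA → qRT-PCR MYC; gain/loss fit vs DMSO.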

Read-out in test [13]: matrix metalloproteinase-3 (MMP3), MMP3 (gene 4314)
In words: LTEA_HepaRG_MMP3: Life Technologies and Expression Analysis (LTEA) Assay for matrix metalloproteinase-3 (MMP3) using HepaRG (AID 2283519). Summed up:
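Human liver HepaRG cultures received chemicals (top concentration 100 uM, 0.5% DMSO) for 48 h in duplicate. MMP3 mRNA induction or loss was then assessed via TaqMan qRT-PCR with housekeeping-gene normalisation.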

Read-out in test [14]: Paternally Expressed 10 (PEG10), PEG10 (gene 23089)
In words: LTEA_HepaRG_PEG10: Life Technologies and Expression Analysis (LTEA) Assay for Paternally Expressed 10 (PEG10) using HepaRG (AID 2283520).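 On AC50: PEG10 transcript by qRT-PCR normalised to ACTB GAPDH and POLR2A.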 The gist of the method: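 After 48 h exposure of differentiated HepaRG cells (0.5% DMSO vehicle, eight concentrations up to 100 uM, duplicates), PEG10 mRNA was measured by TaqMan qRT-PCR. Values were normalised to endogenous control genes and analysed bidirectionally against vehicle.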

Read-out in test [15]: Protein phosphatase 2A (PPP2R4), PTPA (gene 5524)
In words: LTEA_HepaRG_PPP2R4: Life Technologies and Expression Analysis (LTEA) Assay for Protein phosphatase 2A (PPP2R4) using HepaRG (AID 2283522). Summed up: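 Using HepaRG cultures maintained in 0.5% DMSO, chemicals are tested 48 h at up to 100 uM in duplicate. Induction or suppression of PPP2R4 mRNA, measured by qRT-PCR, is fitted bidirectionally against the vehicle baseline.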

Read-out in test [16]: Phosphatase and tensin (PTEN), PTEN (gene 5728)
In words: LTEA_HepaRG_PTEN: Life Technologies and Expression Analysis (LTEA) Assay for Phosphatase and tensin (PTEN) using HepaRG (AID 2283523). The gist of the method:
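Expression of PTEN is quantified in the human liver line HepaRG following two days of dosing (top concentration 100 uM, half-log dilutions, 0.5% DMSO). Values derive from bidirectional curve fitting relative to DMSO controls.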

Read-out in test [17]: solute carrier (SLC22A1), SLC22A1 (gene 6580)
The experiment in a line: LTEA_HepaRG_SLC22A1: Life Technologies and Expression Analysis (LTEA) Assay for solute carrier (SLC22A1) using HepaRG (AID 2283524).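 On AC50: differentiated human HepaRG liver cells in serum-free induction medium; TaqMan qRT-PCR normalized to ACTB GAPDH and POLR2A housekeeping genes.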 Summed up:
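Transcript induction or suppression of SLC22A1 in human HepaRG cultures is scored after 48 h chemical treatment, with DMSO (0.5%) as baseline for bidirectional fitting. Concentrations span eight half-log points topping at 100 uM.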

Read-out in test [18]: Nuclear factor NF-kappa-B p105 subunit (Homo sapiens) (UniProt P19838)
In words: LTEA_HepaRG_NFKB1: Life Technologies and Expression Analysis (LTEA) Assay for Nuclear Factor Kappa B Subunit 1 (NFKB1) using HepaRG (AID 2283521).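 Further: differentiated human HepaRG liver cells in serum-free induction medium; TaqMan qRT-PCR transcript normalised to ACTB GAPDH and POLR2A housekeeping genes.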 The gist of the method:
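HepaRG, 48 h exposure; 8-pt half-log series from 100 uM in 0.5% DMSO; duplicates. Readout: NFKB1 mRNA by qRT-PCR (Fluidigm arrays), housekeeping-normalized. Gain/loss fit vs DMSO baseline.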

Read-out in test [19]: Pyruvate Dehydrogenase Kinase 4 (PDK4), PDK4 (gene 5166)
The experiment in a line: LTEA_HepaRG_PDK4: Life Technologies and Expression Analysis (LTEA) Assay for Pyruvate Dehydrogenase Kinase 4 (PDK4) using HepaRG (AID 2283525). The gist of the method:
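Eight-point, half-log concentration series (max 100 uM, 0.5% DMSO) applied to differentiated HepaRG cells for 48 h in duplicate. Endpoint: PDK4 mRNA induction or repression by qRT-PCR against DMSO baseline.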

Chain of Nuclear factor NF-kappa-B p105 subunit (Homo sapiens) (P19838 whole entry, looked up): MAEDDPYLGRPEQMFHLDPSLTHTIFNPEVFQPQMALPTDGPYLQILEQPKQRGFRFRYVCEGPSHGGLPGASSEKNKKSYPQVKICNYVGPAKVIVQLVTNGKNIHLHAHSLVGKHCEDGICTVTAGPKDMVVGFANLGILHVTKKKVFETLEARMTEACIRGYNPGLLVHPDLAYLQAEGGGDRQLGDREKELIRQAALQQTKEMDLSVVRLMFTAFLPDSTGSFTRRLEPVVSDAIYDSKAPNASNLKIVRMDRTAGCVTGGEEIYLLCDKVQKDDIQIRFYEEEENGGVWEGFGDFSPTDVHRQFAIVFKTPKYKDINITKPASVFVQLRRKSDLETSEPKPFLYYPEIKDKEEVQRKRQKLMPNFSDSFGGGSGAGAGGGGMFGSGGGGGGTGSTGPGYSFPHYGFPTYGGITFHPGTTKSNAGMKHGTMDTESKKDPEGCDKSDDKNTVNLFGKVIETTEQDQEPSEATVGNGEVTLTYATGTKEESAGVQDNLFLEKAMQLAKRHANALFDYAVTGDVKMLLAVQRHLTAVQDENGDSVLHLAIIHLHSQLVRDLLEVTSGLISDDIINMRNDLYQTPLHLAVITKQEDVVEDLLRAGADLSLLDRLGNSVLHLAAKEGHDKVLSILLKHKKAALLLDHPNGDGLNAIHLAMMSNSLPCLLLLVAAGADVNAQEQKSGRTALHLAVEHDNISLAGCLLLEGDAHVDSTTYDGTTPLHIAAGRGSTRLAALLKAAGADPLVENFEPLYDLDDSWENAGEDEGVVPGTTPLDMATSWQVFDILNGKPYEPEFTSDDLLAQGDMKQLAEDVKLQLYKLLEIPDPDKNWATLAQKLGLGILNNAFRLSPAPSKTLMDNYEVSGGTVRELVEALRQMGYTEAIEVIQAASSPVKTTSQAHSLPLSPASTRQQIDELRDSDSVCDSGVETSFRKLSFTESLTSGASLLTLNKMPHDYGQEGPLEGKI

On to `CCCCC(CC)COC(=O)CCCCCCCCC(=O)OCC(CC)CCCC` (centres undefined), for which the result in test [1], in test [2], in test [3], in test [4], in [5] and in test [6] was inactive. Besides, the call in [7], in test [8], in [9], in test [10], in test [11] and in test [12] was inactive. Besides, the outcome was “inactive” with MYC, MYC (gene 4609); “inactive” in [13]; “inactive” in test [14]; “inactive” in [15]; “inactive” in test [16]; “inactive” in test [17].

For `CC[C@H]1CC[C@H](NCc2cc3c(cc2OC)[C@H]2C[C@H]2C(=O)N3C)[C@H](c2ccccc2)N1`, the molecule was called inactive in [1], in test [2], in test [3], in test [4], in test [5] and in [6]. Moreover, the outcome in [7] was “inactive”; in test [9] it was “inactive”; in [11], “inactive”; in test [12], “inactive”; with MYC, MYC (gene 4609), “inactive”; in [14], “inactive”. For the same molecule, the result in test [18], in [15], in test [16], in test [17] and in test [19] was inactive. Besides, in [10], the AC50 was 50 µM (active).

With `O=c1[nH]c2ccc(S(=O)CCN3CCC(Cc4ccc(F)cc4)CC3)cc2o1` (centres undefined), the molecule was called inactive in test [1], in test [2], in test [5], in [6], in test [8] and in test [11]. The molecule was classed as inactive in [12], in test [13], in test [18], in test [15] and in test [16]. For the same molecule, the AC50 was 89.7 µM (active) in test [3]; 63 µM (active) in [4]; 82 µM (active) in [9]; 59.5 µM (active) in [10]; 17.3 µM (active) with MYC, MYC (gene 4609); 50 µM (active) in test [14]. Besides, in [17], the AC50 is 67.2 µM (active).

Usually AC50 stands for the midpoint of the concentration-response curve, whichever way the signal moves.
